Measurements: PubChem BioAssay (NCATS)
Inconclusive results are not listed. Entries that show only a call come without a potency. A number with no mark means an inactive call. Active and inactive are the calls of the source. Calls follow the shape of the dose curve; as a rule, active = well fitted curve in the direction sought with a large enough effect; inconclusive = small, poorly fitted or top-dose-only effect, or another doubt; inactive = no such curve, though single readings can be large; an effect the other way counts as inactive or inconclusive.

Tests used:
[1] = molecular target: Furin (Homo sapiens) (UniProt P09958); assay: Furin counterscreen qHTS for Zika virus inhibitors (AID 1347149); also: nearly all actives have a fitted effect of over 70% in size; also: potency is read from the fitted curve at half-maximal effect;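 as to activity change, negative = inhibition: purified recombinant full-length human furin enzyme at 5 nM; fluorescence gain from furin cutting a BOC-RVRR-AMC peptide substrate over 15 min; top concentration of the series differs between compounds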
Sequence of Furin (Homo sapiens) (P09958 whole entry, looked up): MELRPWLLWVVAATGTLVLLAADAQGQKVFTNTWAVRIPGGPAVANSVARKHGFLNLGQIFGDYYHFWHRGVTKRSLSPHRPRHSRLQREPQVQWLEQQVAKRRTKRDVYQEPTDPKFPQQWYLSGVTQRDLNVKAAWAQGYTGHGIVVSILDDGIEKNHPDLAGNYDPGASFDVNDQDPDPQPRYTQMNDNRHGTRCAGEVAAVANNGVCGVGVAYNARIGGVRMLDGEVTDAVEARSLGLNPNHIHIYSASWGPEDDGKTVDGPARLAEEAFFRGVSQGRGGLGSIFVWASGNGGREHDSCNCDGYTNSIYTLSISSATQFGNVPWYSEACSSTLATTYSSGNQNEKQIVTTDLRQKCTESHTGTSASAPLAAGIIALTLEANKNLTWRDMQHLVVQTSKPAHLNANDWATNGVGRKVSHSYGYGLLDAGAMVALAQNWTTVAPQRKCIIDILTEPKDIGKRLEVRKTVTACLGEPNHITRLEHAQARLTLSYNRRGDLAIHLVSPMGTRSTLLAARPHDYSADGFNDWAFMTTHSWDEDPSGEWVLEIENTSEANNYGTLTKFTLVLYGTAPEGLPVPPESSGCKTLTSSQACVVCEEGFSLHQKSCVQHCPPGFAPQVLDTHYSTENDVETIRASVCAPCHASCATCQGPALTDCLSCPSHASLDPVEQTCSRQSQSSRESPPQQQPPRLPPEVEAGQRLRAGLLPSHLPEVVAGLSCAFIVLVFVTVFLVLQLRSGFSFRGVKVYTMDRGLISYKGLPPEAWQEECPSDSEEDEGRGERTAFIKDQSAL
Summary of the method: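 Counterscreen measures cleavage of 2 microM BOC-RVRR-AMC, below its ~15 microM Km, by 5 nM full-length human furin at pH 7.0 after a 15-min compound preincubation. Inhibition derives from the 15-min fluorescence increase at 37C.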

[2] = Confirmatory screen GU Rhodamine qHTS for Zika virus inhibitors qHTS (AID 1347157); also: nearly all actives have a fitted effect of over 70% in size; also: potency is read from the fitted curve at half-maximal effect
Summary of the method: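 Enzyme 25 nM in Tris-HCl pH 8.0 + 0.01% Tween 20; compounds up to 114 microM, 15 min RT dark; + Rhod110 substrate 1.5 microM; read t0 and 15 min; delta fluorescence → % inhibition → 4-parameter Hill fit.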

[3] = ZIKV-mCherry secondary qHTS for Zika virus inhibitors (AID 1347158); also: top concentration of the series differs between compounds
Summary of the method: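 Percent infection is the share of Hoechst-identified Vero nuclei with mCherry signal above 450 RFU (3 SD over negative controls). Cells were infected with recombinant ZIKV-mCherry at MOI 1 after compound addition and imaged 48–72 h later.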

[4] = Confirmatory screen NINDS Rhodamine qHTS for Zika virus inhibitors (AID 1347161); also: nearly all actives have a fitted effect of over 60% in size; also: potency is read from the fitted curve at half-maximal effect;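 as to activity change, negative = inhibition: purified Zika NS2B-NS3 protease with linked NS2B cofactor domain and Rhodamine110 peptide substrate; series mostly up to about 110 µM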
Summary of the method: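 Aprotinin served as in-plate control. Conditions: 25 nM linked NS2B-NS3, pH 8.0 Tris buffer, titrated compounds, 15 min preincubation and 15 min reaction with 1.5 microM Rhod110 substrate at room temperature.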

[5] = system: Zika virus NS2B-NS3 protease (linked); assay: 384 well plate NINDS AMC confirmatory qHTS for Zika virus inhibitors (AID 1347163); also: nearly all actives have a fitted effect of over 50% in size; also: potency is read from the fitted curve at half-maximal effect;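 as to activity change, negative = inhibition: linked protease at 5 30 or 60 nM final depending on run; fluorescence of AMC released from Ac-VKTGKR-AMC peptide cleaved by the protease; top concentration of the series differs between compounds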
Summary of the method: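 Fluorescence at 355/460 nm was read after 25 minutes of cleavage of 30 microM Ac-VKTGKR-AMC at room temperature, in the dark. Before substrate addition, compounds (up to 1 mM final) sat ~15 minutes with 5, 30 or 60 nM linked protease. Signals were normalized to no-enzyme and no-inhibitor wells.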

[6] = Tertiary RLuc qRT-PCR qHTS assay for Zika virus inhibitors (AID 1347169); also: top concentration of the series differs between compounds; nearly all actives have a fitted effect of over 55% in size
Summary of the method: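 Orthogonal cell-based readout: luminescence measured 1-1.5 hrs after adding live-cell Renilla substrate to Vero cells that had been infected with ZIKV-RLuc (MOI 1-2) post-compound, incubated 48-72 hrs at 37 degrees C.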

[7] = molecular target: Tyrosyl-DNA phosphodiesterase 1 (Homo sapiens) (UniProt Q9NUW8); assay: Confirmation Assay for Inhibitors of Tyrosyl-DNA Phosphodiesterase (TDP1) (AID 489007); conditions: recombinant human TDP1 enzymatic activity, dose-response; also: potency is read from the fitted curve at half-maximal effect; nearly all actives have a fitted effect of over 40% in size
Sequence of Tyrosyl-DNA phosphodiesterase 1 (Homo sapiens) (Q9NUW8 whole entry, looked up): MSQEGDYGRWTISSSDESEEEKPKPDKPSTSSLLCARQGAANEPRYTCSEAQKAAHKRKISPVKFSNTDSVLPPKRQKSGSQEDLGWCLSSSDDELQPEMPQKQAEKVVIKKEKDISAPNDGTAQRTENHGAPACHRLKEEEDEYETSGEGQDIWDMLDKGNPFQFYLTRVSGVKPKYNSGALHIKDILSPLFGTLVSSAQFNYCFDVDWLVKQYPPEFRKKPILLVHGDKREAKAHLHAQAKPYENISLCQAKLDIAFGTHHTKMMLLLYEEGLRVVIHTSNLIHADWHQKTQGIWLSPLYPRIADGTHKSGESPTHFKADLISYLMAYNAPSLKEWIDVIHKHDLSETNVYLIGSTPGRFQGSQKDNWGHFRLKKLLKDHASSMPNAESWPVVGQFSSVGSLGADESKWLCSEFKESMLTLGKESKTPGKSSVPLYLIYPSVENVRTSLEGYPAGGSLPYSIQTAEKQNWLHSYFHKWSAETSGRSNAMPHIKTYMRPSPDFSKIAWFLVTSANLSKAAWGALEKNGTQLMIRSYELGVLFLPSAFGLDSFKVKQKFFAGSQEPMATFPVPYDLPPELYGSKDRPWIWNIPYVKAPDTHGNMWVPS
Summary of the method: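 AlphaScreen assay of tyrosine-FITC cleavage from a biotinylated DNA substrate (15 nM) by E. coli-expressed human Tdp1 (1 nM). Sequence: compound preincubation 15 min, reaction 5 min, bead detection 10 min, all at room temperature. No-enzyme wells give maximum signal.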

[8] = system: Zika virus NS2B-NS3 protease (linked construct); assay: 384 well plate NINDS Rhodamine confirmatory qHTS for Zika virus inhibitors (AID 1347164);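 also: fluorescence from protease cleavage of Ac-LKRR-rhodamine 110 substrate; potency is read from the fitted curve at half-maximal effect; nearly all actives have a fitted effect of over 65% in size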
Summary of the method: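 Fluorescence at 485/538 nm was measured 25 minutes after adding 10 microM Ac-LKRR-Rd substrate, in the dark at room temperature. The protease (5, 30 or 60 nM final) had been preincubated ~15 minutes with compound; aprotinin as control.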

[9] = molecular target: Rap guanine nucleotide exchange factor 3 (Homo sapiens) (UniProt O95398); assay: Confirmatory qHTS for agonist of cAMP-regulated guanine nucleotide exchange factor 3 (EPAC1) (AID 1645881);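 also: EPAC1 catalysed release of BODIPY-GDP from Rap1B seen as fluorescence loss; nearly all actives have a fitted effect of over 75% in size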
Sequence of Rap guanine nucleotide exchange factor 3 (Homo sapiens) (O95398 whole entry, looked up): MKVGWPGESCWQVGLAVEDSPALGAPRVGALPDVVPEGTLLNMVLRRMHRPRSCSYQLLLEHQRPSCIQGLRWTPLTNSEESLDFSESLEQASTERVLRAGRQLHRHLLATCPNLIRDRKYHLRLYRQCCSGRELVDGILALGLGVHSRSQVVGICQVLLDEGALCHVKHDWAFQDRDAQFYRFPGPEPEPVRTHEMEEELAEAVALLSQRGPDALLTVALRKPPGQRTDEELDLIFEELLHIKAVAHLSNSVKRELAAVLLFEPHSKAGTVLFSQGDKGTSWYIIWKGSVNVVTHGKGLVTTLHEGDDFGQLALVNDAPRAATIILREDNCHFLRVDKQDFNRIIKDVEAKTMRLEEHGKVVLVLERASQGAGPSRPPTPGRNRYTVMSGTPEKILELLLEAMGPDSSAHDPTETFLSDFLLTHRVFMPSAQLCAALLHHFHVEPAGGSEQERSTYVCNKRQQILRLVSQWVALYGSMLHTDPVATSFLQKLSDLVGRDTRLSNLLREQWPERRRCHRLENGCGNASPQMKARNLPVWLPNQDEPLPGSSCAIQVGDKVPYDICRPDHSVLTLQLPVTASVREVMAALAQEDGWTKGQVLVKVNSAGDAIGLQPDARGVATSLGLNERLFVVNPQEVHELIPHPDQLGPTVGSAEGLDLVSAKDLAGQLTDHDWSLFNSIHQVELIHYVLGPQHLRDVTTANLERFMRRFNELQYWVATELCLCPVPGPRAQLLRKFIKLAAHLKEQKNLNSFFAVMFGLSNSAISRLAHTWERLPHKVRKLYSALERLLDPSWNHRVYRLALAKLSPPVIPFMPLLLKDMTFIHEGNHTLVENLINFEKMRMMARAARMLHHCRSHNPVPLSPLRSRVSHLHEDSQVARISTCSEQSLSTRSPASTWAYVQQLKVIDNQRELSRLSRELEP

[10] = molecular target: Rap guanine nucleotide exchange factor 4 (Homo sapiens) (UniProt Q8WZA2); assay: Confirmatory qHTS for agonist of cAMP-regulated guanine nucleotide exchange factor 4 (EPAC2) (AID 1645884);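 also: nucleotide exchange releases bodipy-GDP from Rap1 and this lowers its fluorescence; nearly all actives have a fitted effect of over 65% in size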
Sequence of Rap guanine nucleotide exchange factor 4 (Homo sapiens) (Q8WZA2 whole entry, looked up): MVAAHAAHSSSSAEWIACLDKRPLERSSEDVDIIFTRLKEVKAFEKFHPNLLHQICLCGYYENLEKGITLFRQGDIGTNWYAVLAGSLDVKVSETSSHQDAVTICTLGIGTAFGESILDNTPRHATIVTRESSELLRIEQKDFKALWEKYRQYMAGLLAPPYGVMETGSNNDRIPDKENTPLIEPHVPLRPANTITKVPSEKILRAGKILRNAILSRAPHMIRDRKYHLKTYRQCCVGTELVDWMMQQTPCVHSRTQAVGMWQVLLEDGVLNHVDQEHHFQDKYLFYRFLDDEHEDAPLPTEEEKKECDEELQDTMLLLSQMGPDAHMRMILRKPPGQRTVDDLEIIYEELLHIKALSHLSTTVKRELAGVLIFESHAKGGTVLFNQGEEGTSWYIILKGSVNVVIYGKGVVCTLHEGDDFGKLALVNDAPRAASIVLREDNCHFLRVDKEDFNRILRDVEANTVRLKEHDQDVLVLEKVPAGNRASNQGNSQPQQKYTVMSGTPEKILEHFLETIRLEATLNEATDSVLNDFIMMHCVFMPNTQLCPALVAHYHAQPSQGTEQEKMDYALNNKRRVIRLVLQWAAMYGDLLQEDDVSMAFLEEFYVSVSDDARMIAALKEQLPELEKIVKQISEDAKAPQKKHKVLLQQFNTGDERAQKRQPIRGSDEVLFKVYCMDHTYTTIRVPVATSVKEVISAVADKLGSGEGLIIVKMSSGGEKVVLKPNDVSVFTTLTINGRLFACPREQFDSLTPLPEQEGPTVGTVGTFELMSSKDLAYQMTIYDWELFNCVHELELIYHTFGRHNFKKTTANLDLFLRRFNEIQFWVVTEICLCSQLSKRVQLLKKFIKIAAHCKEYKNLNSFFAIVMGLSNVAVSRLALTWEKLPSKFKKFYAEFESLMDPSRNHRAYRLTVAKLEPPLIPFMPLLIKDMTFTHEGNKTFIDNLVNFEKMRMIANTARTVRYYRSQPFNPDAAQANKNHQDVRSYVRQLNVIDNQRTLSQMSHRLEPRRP

[11] = molecular target: Rap guanine nucleotide exchange factor 4 (Homo sapiens) (UniProt Q8WZA2); assay: Confirmatory qHTS for antagonist of cAMP-regulated guanine nucleotide exchange factor 4 (EPAC2) (AID 1645885); also: nearly all actives have a fitted effect of over 25% in size
[12] = molecular target: Rap guanine nucleotide exchange factor 3 (Homo sapiens) (UniProt O95398); assay: Counterscreen qHTS for antagonist of cAMP-regulated guanine nucleotide exchange factor 3 (EPAC1) (AID 1645888);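 also: fluorescence loss as bound BODIPY-GDP is released from Rap1B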
Summary of the method: (§1)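 Measured: fluorescence of BODIPY-GDP bound to Rap1B, which falls as exchange proceeds. Conditions include 50 uM competing GDP, 5 and 30 min reads, and a later cAMP challenge for antagonist detection.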

[13] = molecular target: Rap guanine nucleotide exchange factor 3 (Homo sapiens) (UniProt O95398); assay: Counterscreen qHTS for agonist of cAMP-regulated guanine nucleotide exchange factor 3 (EPAC1) (AID 1645889); also: nearly all actives have a fitted effect of over 40% in size
Summary of the method: as §1

SMILES: O=C(Nc1ccccc1)c1ccc2c(O)c(S(=O)(=O)c3ccc(Cl)cc3)c(=O)[nH]c2c1
- Potency [1]: inactive
- Potency [2]: 22.4 µM (active)
- Potency [3]: inactive
- Potency [4]: 14.1 µM (active)
- Potency [5]: 398 µM (active)
- Potency [6]: inactive

SMILES: O=C(O)c1ccc(NS(=O)(=O)c2ccc(Cl)c(C(=O)Nc3ccccc3)c2)cc1
- Potency [1]: inactive
- Potency [2]: inactive
- Potency [4]: inactive
- Potency [6]: inactive

SMILES: O=C(O)CSc1nc2ccc(NC(=O)COc3ccc(Cl)cc3)cc2s1
- Potency [7]: 11.2 µM (active)
- Potency [1]: inactive
- Potency [2]: 31.6 µM (active)
- Potency [3]: inactive
- Potency [5]: 25.1 µM (active)
- Potency [6]: inactive

SMILES: O=C(O)CCc1ccc(-c2ccc(Cl)cc2)n1-c1cccc(C(F)(F)F)c1
- Potency [1]: inactive
- Potency [2]: 7.08 µM (active)
- Potency [4]: 11.2 µM (active)
- Potency [8]: 44.7 µM (active)
- outcome [9]: inactive
- outcome [10]: inactive
- activity change, negative = inhibition [11]: 25.6% [at 12.7 µM]
- outcome [12]: inactive
- Potency [13]: inactive

SMILES: O=C(Nc1ccc(-c2nc3ccccc3s2)c(O)c1)c1ccc(Br)cc1
- Potency [1]: inactive
- Potency [2]: inactive
- Potency [4]: inactive
- Potency [6]: inactive

SMILES: CCCc1nn2c(=O)cc(COC(=O)c3ccccc3NC(=O)c3ccc(Cl)cc3)nc2s1
- Potency [1]: 41.8 µM (active)
- Potency [2]: inactive
- Potency [4]: inactive

SMILES: CCOC(=O)c1ccc(Nc2nc3ccccc3nc2NS(=O)(=O)c2ccc(Cl)cc2)cc1
- Potency [1]: inactive
- Potency [2]: 3.16 µM (active)
- Potency [4]: 3.55 µM (active)
- Potency [5]: inactive

SMILES: Cc1cn2c(=O)cc(COC(=O)c3ccc(NC(=O)c4ccc(C(C)(C)C)cc4)cc3)nc2s1
- Potency [1]: 46.9 µM (active)
- Potency [2]: inactive
- Potency [4]: inactive
- Potency [6]: inactive

SMILES: O=C(Nc1ccccc1C(=O)OCc1cc(=O)n2nc(C3CC3)sc2n1)c1cccc(F)c1
- Potency [1]: inactive
- Potency [2]: inactive
- Potency [4]: inactive
- Potency [6]: inactive

SMILES: O=C(O)c1cc(-n2c(/C=C\c3ccc(F)cc3)nc3ccccc3c2=O)ccc1Cl
- Potency [1]: inactive
- Potency [2]: 39.8 µM (active)
- Potency [3]: inactive
- Potency [5]: 200 µM (active)
- Potency [8]: 141 µM (active)
- Potency [6]: inactive

SMILES: O=C(CNc1nnc(-c2ccc([S+](=O)([O-])N3CCCC3)cc2)n1-c1ccccc1)Nc1ccc(C(=O)O)cc1
- Potency [1]: inactive
- Potency [2]: inactive
- Potency [4]: inactive

SMILES: CC(C)c1nn2c(=O)cc(COC(=O)c3ccc(NC(=O)c4cccs4)cc3)nc2s1
- Potency [1]: inactive
- Potency [2]: inactive
- Potency [4]: inactive
- Potency [6]: inactive

SMILES: COc1ccc(S(=O)(=O)c2cc(NS(=O)(=O)c3ccc(Cl)cc3)c(C)c(C)c2O)cc1
- Potency [1]: inactive
- Potency [2]: inactive
- Potency [4]: inactive
- Potency [6]: inactive

SMILES: CC(C)OC(=O)c1ccc(NC(=O)CSc2nc(-c3cccs3)cc(C(F)(F)F)n2)cc1
- Potency [1]: 52.7 µM (active)
- Potency [2]: inactive
- Potency [4]: inactive
- Potency [6]: inactive

SMILES: O=C(OCC#CCSc1nnc(-c2cccc3ccccc23)o1)c1ccc(C(F)(F)F)cc1
- Potency [1]: 41.8 µM (active)
- Potency [2]: inactive
- Potency [4]: inactive
- Potency [6]: inactive

SMILES: Cc1csc2nc(COC(=O)c3ccc(NC(=O)c4ccccc4Br)cc3)cc(=O)n12
- Potency [1]: 59.1 µM (active)
- Potency [2]: inactive
- Potency [4]: inactive

SMILES: CCc1ccc(S(=O)(=O)Nc2cc3c(C(=O)OCc4ccccc4)c(C)oc3c3ccccc23)cc1
- Potency [1]: inactive
- Potency [2]: inactive
- Potency [4]: inactive

SMILES: O=C(COc1ccccc1F)Nc1ccccc1C(=O)OCc1cc(=O)n2nc(C3CC3)sc2n1
- Potency [1]: inactive
- Potency [2]: inactive
- Potency [4]: inactive

SMILES: Cc1oc2c(cc(NS(=O)(=O)c3ccc(Br)cc3)c3ccccc32)c1C(=O)OCc1ccccc1
- Potency [1]: inactive
- Potency [2]: 31.6 µM (active)
- Potency [3]: inactive
- Potency [4]: 39.8 µM (active)
- Potency [8]: 63.1 µM (active)

SMILES: O=C(CSc1nnc(-c2cccc([S+](=O)([O-])NC3CCCC3)c2)n1-c1ccc(F)cc1)Nc1ccc(C(=O)O)cc1
- Potency [1]: inactive
- Potency [2]: inactive
- Potency [4]: inactive
- Potency [6]: inactive

SMILES: O=C(O)Cn1nnc(-c2ccc(OCc3cccc(C(F)(F)F)c3)cc2)n1
- Potency [1]: inactive
- Potency [2]: 25.1 µM (active)
- Potency [3]: inactive
- Potency [4]: 8.91 µM (active)
- Potency [8]: 112 µM (active)
- Potency [6]: inactive

SMILES: O=C(OCC#CCSc1nnc(-c2cccc3ccccc23)o1)c1ccc(Cl)c(C(F)(F)F)c1
- Potency [1]: 52.7 µM (active)
- Potency [2]: 25.1 µM (active)
- Potency [4]: inactive
- Potency [6]: inactive
